The values that follow come from PubChem BioAssay (NCI).

Compounds without any hit were thinned out: in the full panel of roughly 83,000, 20% have a hit.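 Percent growth is the endpoint: 0 to 100 indicates growth inhibition (40 means 60% inhibition), 0 means no net growth, and negative values indicate cell death.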 A number with no mark means an inactive call. The source made the active and inactive calls. How the source made its calls: active means growth percent below 10; inactive means the rest.

What all share (test): NCI-60 one-dose screen, 48 h (100 = growth as untreated, 0 = no growth, -100 = all killed)
Holding throughout (conditions): 10 µM unless noted

In experiment [1] the test system is NCI-H23 lung.
Experiment [2] relates to NCI-H226 lung.
In experiment [3] the test system is NCI-H322M lung.
Experiment [4] concerns HOP-62 NSCLC.
Experiment [5] relates to NCI-H460 lung.
Experiment [6] deals with HOP-92 NSCLC.
The subject of experiment [7] is NCI-H522 lung.
For experiment [8], the system named is A549/ATCC NSCLC.
Experiment [9] deals with 786-0 renal.
In experiment [10] the test system is COLO 205 colon.
Experiment [11] deals with DU-145 prostate.
For experiment [12], the system named is K-562 leukemia.
Experiment [13] concerns MALME-3M melanoma.
For experiment [14], the system named is MDA-MB-231 breast.
The test system of experiment [15] is RXF 393 renal.
The subject of experiment [16] is SF-268 CNS.
The test system of experiment [17] is SF-295 CNS.
The test system of experiment [18] is SF-539 CNS.
Experiment [19] has as its system UACC-257 melanoma.
In experiment [20] the test system is M14 melanoma.

On to `CC(C)NC(=O)OCC#CCOC(=O)NC(C)C`, for which the growth in [1] was 99.6%; in experiment [2] it was 106%; in [3], 86.8%; in [4] it was 104%; in experiment [5] it was 108%; in experiment [6], 105%. The growth in experiment [7] was 89.1%; in experiment [8] it was 96.7%; in experiment [9], 102%; in [10], 106%; in experiment [11] it was 111%; in experiment [12] it was 87.9%. Moreover, the growth was 92.6% in experiment [13]; 103% in experiment [14]; 113% in experiment [15]; 110% in experiment [16]; 82.8% in experiment [17]; 109% in experiment [18]. Further, the growth is 105% in [19] and 101% in experiment [20].
For the molecule `COc1cccc2nc(Nc3cccc(NC(=O)c4cc(N5CCOCC5)cc(C(F)(F)F)c4)c3)ccc12`, the growth in experiment [1] is 78.4%; in experiment [2] it was 47.8%; in experiment [3], 68.6%; in experiment [4] it was 78.6%; in [5] it was 49.2%; in experiment [6], 47.9%. Moreover, the growth in experiment [7] was 81.3%; in [8], 37.3%; in experiment [9] it was 65.8%; in [10] it was 62.5%; in experiment [11], 59.9%; in experiment [12], 45%. Moreover, the growth in experiment [13] was 91.3%; in experiment [14] it was 93.3%; in experiment [15], 51.4%; in experiment [16], 59.9%; in experiment [17], 58.4%; in [18], 82%. Also, the growth in experiment [19] is 57.1%; in [20] it was 52.5%.
On to `C1=C\CCCCN2CC[C@H]3[C@H](CCCC/C=C\CCCN4C[C@@H](CCCCC/1)C[C@@H]3C4)C2`, for which the growth in [1] is 79.5%; in experiment [2], 110%; in experiment [3], 108%; in [4], 76.3%; in [5], 51.8%; in experiment [6], 17.6%. The growth in experiment [7] was 47.8%; in experiment [8], 48.9%; in experiment [9], 73.2%; in experiment [10], -64.3% (active); in [11] it was 93.9%; in experiment [12] it was -19.5% (active). Also, the growth in experiment [13] is 98.9%; in experiment [14] it was 73.9%; in experiment [15], -43.3% (active); in experiment [16], 73.8%; in [17], 51.3%; in experiment [18], 31.3%. The values for the growth in [19] and in experiment [20] were 84.7% and 1.72% (active), respectively.
For `O=C1/C(=C\c2cccn2Cc2ccc(Cl)cc2)c2ccccc2N1c1c(Cl)cccc1Cl`, the growth is 86.3% in experiment [1]; 59.3% in [2]; 68.6% in experiment [3]; 98.6% in experiment [4]; 94% in experiment [5]; 74.8% in [6]. Besides, the growth in experiment [7] is 76.6%; in experiment [8], 67.2%; in [9], 81.7%; in experiment [10] it was 93.6%; in experiment [11], 105%; in [12] it was 75.6%. In addition, the growth in [13] was 79.5%; in experiment [14], 68.1%; in experiment [15], 78.3%; in experiment [16], 88.1%; in experiment [17] it was 87.7%; in experiment [18], 88.8%. In addition, the growth in [19] is 93.1%; in experiment [20] it was 101%.
On to `O=C(Nc1ccc(Oc2ccc(NC(=O)Nc3ccccc3Cl)cc2)cc1)Nc1ccccc1Cl`, for which the growth in [1] is 41.8%; in experiment [2] it was 61.9%; in experiment [3], 75.7%; in [4], 81%; in [5], 30.2%; in experiment [6], 38%. Moreover, the growth in [7] is -10.4% (active); in experiment [8], -3.15% (active); in [9], 78.7%; in experiment [10], 49%; in [11] it was 24.2%; in [12], 33.6%. For the same molecule, the growth was 66.7% in [13]; 72.3% in experiment [14]; -15.8% (active) in [15]; 40.3% in experiment [16]; 71.2% in experiment [17]; 62.8% in [18]. Besides, the growth in [19] was 60.5%; in [20], 65%.
Take `CN1CCN(Cc2ccc(NC(=O)c3cccc(C#Cc4cnc(N)c5ncccc45)c3F)cc2C(F)(F)F)CC1`: the growth in experiment [1] was 61.4%; in experiment [2], 19.3%; in [3], 46.7%; in [4] it was 49.4%; in experiment [5] it was -71.8% (active); in experiment [6], 26.5%. The growth in [7] was -9.1% (active); in experiment [8], 38.2%; in [9], -88.2% (active); in [10] it was 42.5%; in experiment [11] it was -72.4% (active); in experiment [12], -19.7% (active). For the same molecule, the growth in experiment [13] was -78.9% (active); in experiment [14] it was -74.2% (active); in experiment [15], -76.5% (active); in experiment [16], 67.2%; in experiment [17] it was 85.3%; in experiment [18] it was -29% (active). In addition, the growth was -61.6% (active) in experiment [19] and -76.4% (active) in experiment [20].
`COc1ccc(/C=C(/C(=O)N2CCN(c3ccccc3)CC2)c2cc(OC)c(OC)c(OC)c2)cc1O`: the growth in [1] is 31.5%; in experiment [2], 28.9%; in experiment [3] it was 42%; in experiment [4], 20.6%; in experiment [5] it was 5.38% (active); in experiment [6], 94%. In addition, the growth was -9.76% (active) in [7]; 17.4% in experiment [8]; 25.5% in experiment [9]; 35.7% in experiment [10]; 4.21% (active) in [11]; 6.23% (active) in [12]. Also, the growth is 60% in experiment [13]; 19.5% in [14]; 20.4% in experiment [15]; 36.9% in experiment [16]; 7.72% (active) in experiment [17]; -10.8% (active) in experiment [18]. In addition, the growth in [19] was 58.1%; in experiment [20], 3.13% (active).
